NTR1 ag: activates human neurotensin receptor 1; NTR1-U2OS beta-arrestin-GFP spot imaging, agonist mode; activation, % at 20 µM; hit rate 0.17% among 330,000;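 active = activation at or above 40% of the spot to cytoplasm intensity ratio, with at least 20 cells analyzed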;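 note: 0% = DMSO without peptide and 100% = 100 nM NTR1 peptide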
GRK2 aptamer HTS: human GRK2 inhibition via aptamer displacement | bead flow cytometry, FAM-aptamer displacement from GRK2 | inhibition of aptamer binding, % at 10 µM | hit rate 0.59% among 330,000;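 active = inhibition of aptamer binding above 40%, roughly 3 SD of noise, on plates passing a quality check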;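 note: median bead fluorescence of bound FAM aptamer so fluorescent compounds give negative values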
Target sequence (P25098 whole entry, looked up): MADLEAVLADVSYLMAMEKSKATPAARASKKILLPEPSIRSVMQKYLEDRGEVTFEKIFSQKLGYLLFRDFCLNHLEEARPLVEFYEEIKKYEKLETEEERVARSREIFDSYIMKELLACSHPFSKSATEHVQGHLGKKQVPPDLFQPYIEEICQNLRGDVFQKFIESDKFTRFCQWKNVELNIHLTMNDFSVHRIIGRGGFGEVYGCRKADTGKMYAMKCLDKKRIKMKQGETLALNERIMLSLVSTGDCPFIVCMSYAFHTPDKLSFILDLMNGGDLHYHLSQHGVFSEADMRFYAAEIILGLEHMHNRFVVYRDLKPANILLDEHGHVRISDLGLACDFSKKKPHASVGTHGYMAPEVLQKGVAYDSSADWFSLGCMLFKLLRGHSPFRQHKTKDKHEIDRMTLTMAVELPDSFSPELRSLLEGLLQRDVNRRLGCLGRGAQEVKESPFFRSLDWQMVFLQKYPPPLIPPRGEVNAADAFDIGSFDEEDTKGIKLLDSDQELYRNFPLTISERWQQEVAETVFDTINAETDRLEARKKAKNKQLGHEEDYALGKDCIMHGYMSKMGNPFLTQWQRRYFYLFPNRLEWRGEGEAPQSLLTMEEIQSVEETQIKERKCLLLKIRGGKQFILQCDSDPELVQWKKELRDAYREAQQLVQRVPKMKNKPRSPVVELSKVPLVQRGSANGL
Platelet DG rel: platelet dense granule release activity; human platelet-rich plasma, SFLLRN dense granule ATP release, luminescence; inhibition, %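 (compounds screened at 7.5 µM in platelet-rich plasma)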; hit rate 0.22% among 300,000; AID 1663;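 active = mean replicate score, as percent of positive control, at or above 50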
MIN6 prolif: MIN6 beta-cell proliferation induction; MIN6 cells proliferation, ATPlite luminescence, 48 h; cells starved in 0.2% serum; 100% = growth in 10% serum; proliferation, % at 10 µM; hit rate 0.29% among 330,000;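 active = compounds whose signal lies at least 3.5 SD above the mean of all wells on their plate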;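 note: 0% = DMSO-treated cells in low-serum medium and 100% = 10% serum control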
* = called active by the depositor; ! = not active in a repeat. In the library only some 1.2% were active in any assay of this set; here they are far more common.

`Cc1cc(O)c(C=O)c2c1C(=O)Oc1c(CO)c(O)c3c(c1O2)C(O)OC3=O` (configuration not stated) gave NTR1 ag 0.2, GRK2 aptamer HTS 72.0* and MIN6 prolif -3.3.
For COc1ccc(CCNC(=O)c2cc(S(=O)(=O)N3CCOCC3)cn2C)cc1OC the results were NTR1 ag 2.2, GRK2 aptamer HTS 1.0, Platelet DG rel 50.8* and MIN6 prolif 1.2.
For CCc1ccc(OCC(=O)Nc2ccc3oc(=O)ccc3c2)cc1 the results were NTR1 ag 1.8, GRK2 aptamer HTS 1.0, Platelet DG rel -1.9 and MIN6 prolif 3.1.
O=C(Nc1ncc([N+](=O)[O-])s1)c1ccc2c(c1)OCO2 was read as NTR1 ag 2.6, GRK2 aptamer HTS 0.0, Platelet DG rel 80.4* and MIN6 prolif -3.7.
For COc1ccccc1N=c1oc2cc(O)ccc2cc1C(N)=O the results were NTR1 ag -0.4, GRK2 aptamer HTS 3.0, Platelet DG rel 57.0* and MIN6 prolif -4.0.
`Cc1cccc(NC(=O)Cc2ccc(-c3ccccc3)cc2)n1` gave NTR1 ag 2.1, GRK2 aptamer HTS 1.0, Platelet DG rel -7.7 and MIN6 prolif -1.1.
For COc1cccc(CNC(=O)c2cc(S(=O)(=O)N3CCOCC3)cn2C)c1 the results were NTR1 ag -0.1, GRK2 aptamer HTS 2.0, Platelet DG rel 51.1* and MIN6 prolif 0.0.
`CC[n+]1c(/C=C/C=C/N(C(C)=O)c2ccccc2)sc2cc(OC)ccc21` gave GRK2 aptamer HTS 80.0*.
O=C(/C=C/c1cccnc1)c1ccc([N+](=O)[O-])cc1 was read as NTR1 ag 10.8, GRK2 aptamer HTS 0.0, Platelet DG rel 5.8 and MIN6 prolif -3.2.
Screening NC(=O)N/N=C/c1c(Sc2nnnn2-c2ccccc2)nc2ccccn2c1=O returned NTR1 ag 5.2, GRK2 aptamer HTS 3.0, Platelet DG rel -0.1 and MIN6 prolif -6.2.
For CCCCN1C2CCCC1CC(NC(=O)c1cccc(OC)c1)C2 (configuration not stated) the results were NTR1 ag 1.8, GRK2 aptamer HTS 0.0, Platelet DG rel 3.2 and MIN6 prolif -0.6.
`COc1ccc(C(=O)Nc2ccc(N3CCOCC3)cc2)cc1OC` gave NTR1 ag 0.4, GRK2 aptamer HTS 10.0, Platelet DG rel 66.2* and MIN6 prolif 3.0.
Screening COc1ccc(S(=O)(=O)N(C)C[C@H]2Oc3ccc(NC(=O)Cc4ccccc4)cc3C(=O)N([C@H](C)CO)C[C@@H]2C)cc1 returned NTR1 ag -2.3, GRK2 aptamer HTS 0.0 and MIN6 prolif -0.6.
OCC1OC(n2cnc3c(NCCc4ccccc4)ncnc32)C(O)C1O (configuration not stated) was read as NTR1 ag 0.0, GRK2 aptamer HTS 1.0, Platelet DG rel 70.0* and MIN6 prolif 0.2.
O=C(O)c1cc(O)c2c(c1)[C@@H]([C@H]1c3cc(C(=O)O)cc(O)c3C(=O)c3c(O[C@@H]4O[C@H](CO)[C@@H](O)[C@H](O)[C@H]4O)cccc31)c1cccc(O[C@@H]3O[C@H](CO)[C@@H](O)[C@H](O)[C@H]3O)c1C2=O was read as NTR1 ag 2.5, GRK2 aptamer HTS 100.0* and MIN6 prolif -1.9.
Cc1noc(C)c1C(=O)NC1=NCCS1 was read as NTR1 ag -1.8, GRK2 aptamer HTS 2.0, Platelet DG rel -6.5 and MIN6 prolif 1.1.
O=C(Nc1ccccc1)C(=O)Nc1ccc2c(c1)N(C(=O)C1CC1)CCC2 was read as NTR1 ag 5.5, GRK2 aptamer HTS 0.0, Platelet DG rel 89.1* and MIN6 prolif -0.6.
`CCCc1cc(-c2[nH]ncc2-c2ccc3c(c2)OCCCO3)c(O)cc1O` gave NTR1 ag 43.6*, GRK2 aptamer HTS 1.0, Platelet DG rel -4.4 and MIN6 prolif -6.2.
COc1ccc(N(C)S(=O)(=O)c2ccc3c(c2)NC(=O)CO3)c(OC)c1 was read as NTR1 ag -0.9, GRK2 aptamer HTS 0.0, Platelet DG rel 2.5 and MIN6 prolif -2.4.
`Cn1c(=O)n(C)c2cc(S(=O)(=O)NCc3ccccc3)ccc21` gave NTR1 ag 0.8, GRK2 aptamer HTS 2.0, Platelet DG rel 51.7* and MIN6 prolif -0.2.
Screening N/C(=N\N=C\c1cccc(O)c1)c1nonc1N returned NTR1 ag 0.0, GRK2 aptamer HTS 2.0, Platelet DG rel 70.1* and MIN6 prolif -0.7.
O=[N+]([O-])c1cc(Cl)cc(/C=N/Nc2nc3ccccc3s2)c1O was read as NTR1 ag 3.1, GRK2 aptamer HTS 4.0, Platelet DG rel -0.4 and MIN6 prolif -5.3.
For CCOc1c(OC(C)=O)ccc(/C=C2\N=C(SCC)SC2=O)c1[N+](=O)[O-] the results were NTR1 ag -0.9, GRK2 aptamer HTS 100.0*, Platelet DG rel 5.7 and MIN6 prolif -3.9.
CCN1C(=O)C(CC(=O)Nc2ccc(F)cc2)N(Cc2ccco2)C1=S (configuration not stated) was read as NTR1 ag -0.3, GRK2 aptamer HTS 3.0, Platelet DG rel 7.5 and MIN6 prolif -1.9.
CCN1CCN(Cc2ccc(NC(=O)c3ccc(C)c(NC(=O)C(=O)c4c[nH]c5ccccc45)c3)cc2C(F)(F)F)CC1 was read as NTR1 ag 40.8*!, GRK2 aptamer HTS 0.0, Platelet DG rel -0.8 and MIN6 prolif -7.0.
COc1ccc(C2=CC(=O)N(Nc3ccccc3)C2=O)cc1 was read as NTR1 ag 4.1, GRK2 aptamer HTS 0.0, Platelet DG rel 10.7 and MIN6 prolif 2.4.
`Cc1ccc(C(=O)O/N=C(\N)c2ccccn2)cc1` gave NTR1 ag 0.8, GRK2 aptamer HTS 0.0, Platelet DG rel 103.7* and MIN6 prolif -4.2.
`Nc1c(/C=C2/C=CC(=O)C(O)=C2)c(=O)nc2sc(CC(=O)N3CCCCC3)nn12` gave NTR1 ag 0.2, GRK2 aptamer HTS 41.0*, Platelet DG rel 1.2 and MIN6 prolif -2.5.
Screening CC(=O)Nc1ccccc1C(=O)C(=O)Nc1cccc(C(=O)NCc2ccc(C)cc2)c1 returned NTR1 ag 0.1, GRK2 aptamer HTS 1.0, Platelet DG rel -6.6 and MIN6 prolif 0.3.
For O=C(O)CC(C(=O)O)N1C(=O)/C(=C/C=C/c2ccco2)SC1=S (configuration not stated) the results were NTR1 ag 1.9, GRK2 aptamer HTS 100.0*, Platelet DG rel 4.9 and MIN6 prolif -1.9.
For CSc1ccccc1C(=O)Nc1ncc(C)s1 the results were NTR1 ag -0.7, GRK2 aptamer HTS 2.0, Platelet DG rel 55.4* and MIN6 prolif -3.7.
For CCN(CC)S(=O)(=O)c1ccc(OC)c(NC(=O)c2ccc(N3CCCC3=O)cc2)c1 the results were NTR1 ag 0.6, GRK2 aptamer HTS 2.0 and MIN6 prolif 5.3.
`COc1ccc(NC(=O)c2cc(S(=O)(=O)N3CCc4ccccc43)cn2C)cc1` gave NTR1 ag -2.8, GRK2 aptamer HTS 0.0, Platelet DG rel 97.9* and MIN6 prolif -2.8.
`Cc1c(C(=O)N2CCN(Cc3ccccc3)CC2)oc2c1C(=O)CCC2` gave NTR1 ag -0.1, GRK2 aptamer HTS 0.0, Platelet DG rel 1.9 and MIN6 prolif -1.5.

Source: PubChem (several laboratories)
